Source: PubChem (National Center for Advancing Translational Sciences (NCATS))
S2 tox = cell viability loss in ATXN counter-screen; S2 cells (HEK-293 line with an ATXN2-luciferase reporter) viability, CellTiter-Fluor protease fluorescence, 24 h; 400,000 compounds, 0.49% hits; Potency, µM (highest dose often 56.7 µM), hits mostly cytotoxic; further: potency means the concentration at half of the fitted maximal effect; nearly all actives have a fitted effect of over 40% in size
MCF10A rereplic = inducers of DNA re-replication in MCF 10A breast cells | MCF 10A DNA re-replication, Hoechst nuclear intensity, 48 h | 350,000 compounds, 2.9% hits | Potency, µM (series often up to 46.1 µM), for inactives: top-dose activity, positive = re-replication, actives largely listed as activators; further: potency means the concentration at half of the fitted maximal effect; % of control where 0% means no effect; nearly all actives have a fitted effect of over 50% in size
PINK1 expr mod = changes PINK1 expression; PINK1 immunofluorescence, high-content cytometry, 24 h; 410,000 compounds, 0.2% hits; Potency, µM (top dose mostly 76.6 µM), without a hit: at the highest dose activation (PINK1 increase), most hits filed as activators; active means well fitted activation curve with a large enough effect; inconclusive means small, poorly fitted or top-dose-only effect; cell line not stated here; further: potency means the concentration at half of the fitted maximal effect; % of control where 0% means no effect; nearly all actives have a fitted effect of over 65% in size
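PINK1 protein level read as immunofluorescence by microplate cytometer in a fixed, stained stable cell line after 24 h exposure to five compound concentrations, with CCCP as control.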
SW480 rerep = inducers of DNA re-replication in SW480 colon cancer cells; SW480 DNA re-replication, Hoechst DNA content imaging, 48 h; Potency, µM (doses to about 46.1 µM), for the others: top-dose re-replication activation, most hits filed as activators; 340,000 compounds, 1.8% hits; further: potency means the concentration at half of the fitted maximal effect; % of control where 0% means no effect; nearly all actives have a fitted effect of over 55% in size
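First, 250 cells per well were seeded. Next, compound or vehicle (23 nL) was pinned in, plates sat 48 hr at 37 C. Finally Hoechst was added for 40 min before fluorescence scanning.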
ATXN2 expr inh = inhibitors of ATXN2 expression; HEK-293 ATXN2-luciferase reporter, luminescence, 24 h; Potency, µM (top dose mostly 57 µM), inactives show top-dose activity change, negative = inhibition, hits mostly inhibitors; 360,000 compounds, 0.72% hits; further: potency means the concentration at half of the fitted maximal effect; on the % scale 0 is the no-effect control and ±100 the full control effect; nearly all actives have a fitted effect of over 55% in size
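ATXN2-luciferase reporter cells (luciferase flanked by upstream and downstream ATXN2 gene portions) were treated 24 h at 37 °C with compounds at up to 57 uM. SteadyGlo luminescence gave expression; GF-AFC fluorescence gave viability.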
IL-1B inflam inh = blocks inflammasome-driven IL-1 beta release; 360,000 compounds, 4.7% hits; THP-1 LPS/ATP IL-1B secretion, AlphaLISA, 16 h; hits give low values; activity change, % at 57.5 µM; in the data active means activity change below about -50%; inconclusive means mostly about -30% to -49%; further: on the % scale 0 is the no-effect control and ±100 the full control effect
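THP-1 cells pretreated 1 hr with compounds (up to 57.5 uM final), then stimulated with LPS (250 ng/mL final) plus ATP (1.25 mM final); secreted IL-1B measured by AlphaLISA after 16 hr, decreased signal indicating inhibition.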
The depositor's hits bear a star; i = inactive; ? = inconclusive; · = no result given; [ ] = another dose, or the depositor's remark. Hits are enriched below; roughly 7.1% of the tested compounds scored in any of these assays. Unless noted, the call rests on the fitted dose curve; in most records, active means well fitted curve in the direction sought with a large enough effect; inconclusive means small, poorly fitted or top-dose-only effect, or another doubt; inactive means no such curve, though single readings can be large; an effect the other way counts as inactive or inconclusive.

SMILES	S2 tox	MCF10A rereplic	PINK1 expr mod	SW480 rerep	ATXN2 expr inh	IL-1B inflam inh
Cc1ccccc1Oc1nc2ccccn2c(=O)c1/C=C(\C#N)C(=O)Nc1c(C)n(C)n(-c2ccccc2)c1=O	i	14%	-1%	-9%	1%	0
COc1ccc(Nc2nc(N3CCOCC3)nc(N3CCOCC3)n2)cc1	i	6%	0%	-7%	·	-10
Cc1ccc(C)c(NC(=O)c2cnn(-c3ccccc3)c2C)c1	i	-13%	2%	17%	25%	-58*
Cc1cc(N2CCN(S(=O)(=O)c3ccc(Cl)c(Cl)c3)CC2)c2ccccc2n1	i	?	0%	7%	-30%	-12
Cc1ccc(CN2C(=O)c3ccccc3Sc3ccc(C(=O)NCc4ccco4)cc32)cc1	·	·	1%	·	·	·
CCc1ccccc1NC(=O)c1ccc2c(c1)CCCN2S(C)(=O)=O	i	·	4%	·	9%	·
O=c1c2ccccc2sn1-c1ccc(F)cc1	?	?	2%	?	-12%	-109*
COc1cc(OC)c(OC)cc1CN(C)CC1CCCN(CCc2ccccc2F)C1 (configuration not stated)	?	4%	0%	0%	·	?
Cc1sc(NC(=O)c2ccco2)c(C(c2cccnc2)N2CCCC2)c1C (configuration not stated)	i	21µM*	?	?	21%	-29
CCOc1ccc(/C=N/NC(=O)c2cc3c(OC)cccc3[nH]2)cc1	?	?	-1%	?	?	?
CCC1CCCCN1CCCNC(=O)c1cn(CC)c2ccc(S(=O)(=O)N3CCc4ccccc4C3)cc2c1=O (configuration not stated)	i	3%	-1%	10%	-8%	-99*
O=C(NCCCN1CCOCC1)c1ccc2c(c1)N(Cc1ccccc1F)C(=O)c1ccccc1S2=O (configuration not stated)	i	3%	-2%	29%	-6%	53
CC(C)CC(COCc1cccc(C(F)(F)F)c1)N1CCN(C(=O)c2cccc(C(F)(F)F)c2)CCC1=O (configuration not stated)	·	?	-1%	23%	?	-67*
Cc1cccc(Nc2nc(NCCCN3CCOCC3)nc(N)c2[N+](=O)[O-])c1	i	?	1%	?	?	-80*
CC1(C)Cc2ccccc2C(/C(=N\Nc2cccc(Cl)c2)C(N)=O)=N1	?	?	-4%	-5%	-25%	-54*
COc1cccc(CNC(=O)COC(=O)c2nc(Cl)c(Cl)c(Cl)c2Cl)c1	?	7.3µM*	0%	12µM*	-38%	-101*
CS(=O)(=O)c1ccc(-c2cnc(N)c(C(=O)Nc3ccccc3)n2)cc1	·	·	·	·	-12%	·
Cc1ncc2c(c1CNS(=O)(=O)N(C)C)CCN(C(=O)c1[nH]c3ccc(Cl)cc3c1C)C2	i	·	1%	·	·	·
CCCCCCCCCCCCOC(=O)N1CCN(/[N+]([O-])=N/Oc2ccc([N+](=O)[O-])cc2[N+](C)=O)CC1	·	·	-1%	·	·	·
CC(C)(C)Cc1c(-c2ccc(C#N)cc2)nc2c(Cl)cc(C(F)(F)F)cn12	?	·	35µM*	·	?	31
Cc1cc(N2CCN(C)CC2)nc2ccc(NC(=O)c3ccc(Br)o3)cc12	?	12%	0%	-12%	10%	-19
COc1cccc(CNC(C)C(=O)Nc2ccc3c(c2)OCCO3)c1 (configuration not stated)	i	0%	0%	-1%	2%	-61*
COC(=O)/C=C/C(=O)N1CCN(c2ccccc2C)CC1	?	?	8%	?	4%	-108*
CC(C)c1ccc(CNc2nc(NCC3CC3)nc3ccsc23)cc1	·	·	-2%	·	?	-30
Cc1nc2sccn2c(=O)c1CCN1CCC(=C(c2ccccc2)c2ccc(F)cc2)CC1	·	5.2µM*	·	15%	·	·
Cc1ccc(-c2cnc(NC(=O)c3cccc(Br)c3)s2)c(C)c1	i	-6%	·	?	-10%	-58*
COc1ccc2sc(-c3ccccc3OC)c(-c3ccc(OC)nc3)c2c1	i	23µM*	1%	-4%	17%	-4
CN(C)c1ccc(-c2nn3c(-c4ccccc4Cl)nnc3s2)cc1	i	?	5%	1µM*	-8%	0
O=C(NCc1ccccc1C(F)(F)F)C1CC(c2ccccc2C(F)(F)F)=NO1 (configuration not stated)	i	0%	1%	5%[9.22 µM]	-7%	-62*
